The structures appear in SMILES notation. About 83,000 compounds went through this panel and 20% of them were active in at least one assay; those are over-represented in the sample as a whole.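 For each line, cells grew in 96-well plates with the test compound present at a single concentration for 48 hours.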 Values without a mark were called inactive. Active and inactive are the calls of the source. The calls were made as follows: active = growth percent below 10; inactive = the rest.

This experiment has as its system MDA-MB-468 breast. Briefly: NCI-60 one-dose screen, 48 h (100 = growth as untreated, 0 = no growth, -100 = all killed). The note with it: 10 µM unless noted.
For the compound `NS(=O)(=O)c1cccc(NC(=O)C(=O)C2C(=O)Nc3ccccc32)c1` (centres undefined), the growth was 101%.

`Cc1ccc(C2=Nc3c(N)nc(N)nc3NC(c3cccc(Nc4ccnc5cc(C(F)(F)F)ccc45)c3)C2)cc1` (centres undefined): the growth is 14.7%.

Turning to `O=C1CCNC1`, the growth is 107%. With `O=[N+]([O-])c1ccc2c(c1)Cc1ccccc1-2` the figure was 84.1%. With `NNC(=O)c1nc2ccccc2[nH]1` the figure was 126%. For `CCCn1c2cc(OCc3cn(-c4ccc(Br)cc4)nn3)ccc2c2ccnc(C)c21` the value was 25.6%. With `COc1cc(C2CC(c3ccc(Cl)cc3)=NN2c2ccc(Cl)cc2)cc(OC)c1OC` (centres undefined), the growth was 100%. For `COc1ccc2c(CCc3ccc(Cl)cc3)c3[n+](cc2c1OC)CCc1cc2c(cc1-3)OCO2` the value was -11.7% (active); for `COC(=O)c1cc2c(=O)[nH]cc3c2c(n1)CCC3`, 97.7%; for `Nc1nc(-c2ccc(F)cc2)cc(-c2cnn(-c3ccccc3)n2)n1`, 104%. For `O=C(O)CCCCSc1ncnc2nc[nH]c12` the value was 96%; for `CNCc1cccc2c1OCCOCCN(C)C(=O)CN(C)S(=O)(=O)c1ccc(cc1)-c1cnc(N)c(n1)C(=O)N2`, -49.3% (active). Regarding `COc1cc2nc(SCc3cc(OC)c(OC)c(OC)c3)n(Cc3ccccc3)c(=O)c2cc1OC`, the growth is -10.1% (active). With `N#Cc1nc(-c2ccccc2)oc1S(=O)(=O)N1CCOCC1` the figure was 71.2%.
